Results on 4 compounds are retold here after PubChem BioAssay.

Where “and” joins values, the source holds several entries; their conditions need not be identical. Identical values can stand only once. Calls of active or inactive are those of the source. Unless noted, the rule behind the calls is not given here.

Experiment [1] relates to Wnt5a (protein binding on small-molecule microarray). Nature of the experiment: small molecules binding Wnt5a protein – biophysical, small-molecule microarray, 635/667 nm fluorescence, primary screen (AID 1142).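 Note: fluorescence read at 667 nm with signal to noise per printed feature.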 To be noted: 635 nm fluorescence, higher = more signal.
A short description of experiment [2]: ATP-based viability of Huh7 replicon cells – cell-based, CellTiter-Glo luminescence, basal, 48 h, cytotoxicity control for HCV replication inhibitor project, primary screen (AID 1143).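 Note: Huh7 hepatoma cells carrying a hepatitis C replication reporter with no stimulus; test concentration not given here.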 The following applies: Huh7 HCV replicon, CellTiter-Glo luminescence, 48 h, higher = more signal, called active from +8 up or from −8 down unless noted.
The nature of experiment [3]: Pseudomonas biofilm growth suppression – PAO1 strain, BacTiter-Glo luminescence, LB-PBS, primary screen (AID 1144). The following applies: P. aeruginosa PAO1 biofilm, 12 h, higher = more signal.
A short description of experiment [4]: basal CRE-LacZ reporter activity in PC12 – cell-based, unstimulated, primary screen (AID 1145). The following applies: no forskolin, luminescence, 4.5 h; higher = more signal, called active from +8 up or from −8 down unless noted.
A short description of experiment [5]: forskolin-driven CRE-LacZ activity in PC12 – cell-based, CRE-LacZ reporter, forskolin-stimulated, primary screen (AID 1146).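 Note: PC12 cells with 6xCRE LacZ reporter stimulated by forskolin 10 µM; beta-galactosidase reporter signal reflecting CREB driven transcription.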 The following applies: luminescence, 4.5 h; higher = more signal, called active from +8 up or from −8 down unless noted.
Experiment [6] addresses Streptavidin (Streptomyces avidinii) (UniProt P22629). The experiment in a line: compounds binding control protein streptavidin – biophysical, small-molecule microarray, 635/667 nm fluorescence, artefact control for SMM compound annotation, primary screen (AID 1147).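 Note: signal reflects streptavidin binding to arrayed compounds as a control protein.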 The following applies: higher = more signal.
Experiment [7] in a line: probe aInhba binding on compound microarray – biochemical, small-molecule microarray, 635/667 nm fluorescence, primary screen (AID 1148).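 Note: score merges 667nm spot fluorescence with signal-to-noise for antibody binding to printed compounds.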 To be noted: higher = more signal; small-molecule microarray, probe aInhba, fluorescence unless noted.
Experiment [8] addresses Torsin-1A (Homo sapiens) (UniProt O14656). Nature of the experiment: TOR1A wild-type binding on microarray – cell lysate, small-molecule microarray, lysate, 635/667 nm, primary screen (AID 1149). The following applies: COS7 hTOR1A-WT lysate, 635 nm fluorescence, higher = more signal.
The target is the same in experiment [9]. Nature of the experiment: torsin A mutant lysate binding on microarrays – cell lysate, small-molecule microarray, COS7 lysate, 635/667 nm fluorescence, primary screen (AID 1150).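 Note: score pools 667 nm emission and signal to noise measuring lysate protein binding.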 The following applies: COS7 hTOR1A mutant lysate, 635 nm fluorescence, higher = more signal.
Experiment [10] deals with Sonic hedgehog protein (Shh). The experiment in a line: Sonic hedgehog microarray binding compounds – biochemical, small-molecule microarray, 635/667 nm fluorescence, primary screen (AID 1151).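 Note: Shh protein binding to compounds spotted on small-molecule microarray slides; score combines spot fluorescence intensity with signal-to-noise across triplicate slides.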 The following applies: 635 nm fluorescence, higher = more signal.
Experiment [11] in a line: optical density shifts of acrAB sulA E. coli – strain DRC41, OD650, 48 h, E. coli filamentation inducer project, primary screen (AID 1152).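 Note: E. coli MC1000 strain DRC41 lacking acrAB efflux pump and sulA.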 To be noted: higher = more signal, called active from +8 up or from −8 down unless noted.
Experiment [12] can be described thus: probe aLefty1 binding on compound microarray – biochemical, small-molecule microarray, 635/667 nm fluorescence, primary screen (AID 1153).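 Note: score merges spot fluorescence with signal-to-noise ratio from the scanned slide images.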 The following applies: higher = more signal; small-molecule microarray, probe aLefty1, fluorescence unless noted.
Experiment [13] in a line: plasmodial surface anion channel blockers, osmotic lysis – cell-based, P. falciparum Indochina, OD700, 1 h, primary screen (AID 1154). The following applies: P. falciparum Indochina infected RBC osmotic lysis; higher = more signal, called active from +8 up or from −8 down unless noted.
A short description of experiment [14]: plasmodial surface anion channel blockers, osmotic lysis – cell-based, P. falciparum Indochina, OD700, 2 h, primary screen (AID 1155).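 Note: lysis reports solute entry through the parasite surface anion channel PSAC.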 To be noted: P. falciparum Indochina infected erythrocytes; higher = more signal, called active from +8 up or from −8 down unless noted.
Experiment [15] in a line: changes in parasitized red cell lysis, either direction – P. falciparum Indochina, OD700, 3 h, PSAC antagonist project, primary screen (AID 1156). To be noted: P. falciparum-infected erythrocytes, osmotic lysis; higher = more signal, called active from +8 up or from −8 down unless noted.
A short description of experiment [16]: plasmodial surface anion channel blockers, osmotic lysis – cell-based, P. falciparum Indochina, OD700, 18 h, primary screen (AID 1157). To be noted: P. falciparum Indochina infected erythrocytes, osmotic lysis OD700, 18 h; higher = more signal, called active from +8 up or from −8 down unless noted.
Experiment [17] is described as follows: S6 kinase pathway phospho-S6 level changes – cell-based, A549, cytoblot, luminescence, serum-stimulated, primary screen (AID 1158).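 Note: serum-stimulated A549 lung adenocarcinoma cells; signal is phosphorylated S6 detected by cytoblot immunostaining with HRP secondary.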 The following applies: 5 h, higher = more signal.
Experiment [18] has as its target NADPH oxidase 2 (Homo sapiens) (UniProt P04839). The experiment in a line: compounds shifting NOX2 Amplex Red fluorescence – cell-based, HEK293-NOX2, PMA-stimulated, NOX inhibitor project, primary screen (AID 1159). Note: test concentration not given here. To be noted: 45 min; higher = more signal, called active from +8 up or from −8 down unless noted.
Experiment [19] addresses NADPH oxidase 4 (Homo sapiens) (UniProt Q9NPH5). The experiment in a line: compounds shifting NOX4 Amplex Red fluorescence – cell-based, HEK293-NOX4, tetracycline-induced, NOX inhibitor project, primary screen (AID 1160). To be noted: HEK293-NOX4, Amplex Red H2O2 fluorescence, 45 min; higher = more signal, called active from +8 up or from −8 down unless noted.
In experiment [20] the target is NADPH oxidase 5 (Homo sapiens) (UniProt Q96PH1). Nature of the experiment: compounds shifting NOX5 Amplex Red fluorescence – cell-based, HEK293-NOX5, NOX inhibitor project, primary screen (AID 1161). The following applies: HEK293-NOX5, ionomycin, 45 min, higher = more signal.
Chain of NADPH oxidase 5 (Homo sapiens) (Q96PH1 whole entry, looked up): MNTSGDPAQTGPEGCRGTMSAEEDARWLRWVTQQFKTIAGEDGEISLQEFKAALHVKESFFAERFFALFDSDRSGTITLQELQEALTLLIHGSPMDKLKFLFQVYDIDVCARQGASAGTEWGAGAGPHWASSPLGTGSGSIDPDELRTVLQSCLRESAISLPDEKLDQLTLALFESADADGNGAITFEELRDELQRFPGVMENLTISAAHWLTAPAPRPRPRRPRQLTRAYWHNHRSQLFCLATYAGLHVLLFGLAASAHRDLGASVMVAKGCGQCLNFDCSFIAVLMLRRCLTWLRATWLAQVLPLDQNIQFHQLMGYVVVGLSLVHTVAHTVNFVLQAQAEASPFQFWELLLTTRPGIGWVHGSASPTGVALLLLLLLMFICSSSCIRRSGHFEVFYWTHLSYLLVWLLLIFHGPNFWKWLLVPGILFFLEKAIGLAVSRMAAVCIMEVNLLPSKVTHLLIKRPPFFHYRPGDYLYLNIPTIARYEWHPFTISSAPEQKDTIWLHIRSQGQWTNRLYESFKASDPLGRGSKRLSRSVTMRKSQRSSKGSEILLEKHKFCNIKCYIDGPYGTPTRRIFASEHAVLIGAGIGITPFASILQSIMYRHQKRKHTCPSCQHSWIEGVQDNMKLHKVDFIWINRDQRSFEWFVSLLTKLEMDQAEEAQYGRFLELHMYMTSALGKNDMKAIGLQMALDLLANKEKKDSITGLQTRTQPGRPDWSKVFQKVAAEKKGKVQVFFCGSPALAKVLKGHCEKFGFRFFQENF

Chain of Torsin-1A (Homo sapiens) (O14656 whole entry, looked up): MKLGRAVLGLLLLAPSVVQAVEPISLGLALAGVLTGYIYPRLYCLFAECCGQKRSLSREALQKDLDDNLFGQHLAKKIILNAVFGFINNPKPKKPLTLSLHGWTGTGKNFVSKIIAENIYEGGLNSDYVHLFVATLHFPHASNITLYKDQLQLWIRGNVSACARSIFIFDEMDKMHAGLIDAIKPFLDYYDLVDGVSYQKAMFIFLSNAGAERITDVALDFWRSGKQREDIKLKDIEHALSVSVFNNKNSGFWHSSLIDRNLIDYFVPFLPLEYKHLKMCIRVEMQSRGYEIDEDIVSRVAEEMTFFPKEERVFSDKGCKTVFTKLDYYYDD
Chain of NADPH oxidase 4 (Homo sapiens) (Q9NPH5 whole entry, looked up): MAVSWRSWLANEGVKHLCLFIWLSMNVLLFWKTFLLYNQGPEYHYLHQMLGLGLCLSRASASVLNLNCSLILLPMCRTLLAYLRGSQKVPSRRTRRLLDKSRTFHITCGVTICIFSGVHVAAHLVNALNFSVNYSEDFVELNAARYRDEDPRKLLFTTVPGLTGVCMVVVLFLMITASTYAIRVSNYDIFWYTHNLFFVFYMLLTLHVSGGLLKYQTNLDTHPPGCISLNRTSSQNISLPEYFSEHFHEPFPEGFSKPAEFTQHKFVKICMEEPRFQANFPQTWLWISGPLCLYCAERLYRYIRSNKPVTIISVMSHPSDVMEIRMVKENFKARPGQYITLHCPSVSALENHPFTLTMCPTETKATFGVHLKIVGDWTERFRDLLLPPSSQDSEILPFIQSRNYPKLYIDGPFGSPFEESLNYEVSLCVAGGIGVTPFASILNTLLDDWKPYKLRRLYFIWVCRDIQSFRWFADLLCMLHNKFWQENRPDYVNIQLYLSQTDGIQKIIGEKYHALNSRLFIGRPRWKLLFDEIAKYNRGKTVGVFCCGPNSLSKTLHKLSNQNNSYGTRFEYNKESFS
Chain of Streptavidin (Streptomyces avidinii) (P22629 whole entry, looked up): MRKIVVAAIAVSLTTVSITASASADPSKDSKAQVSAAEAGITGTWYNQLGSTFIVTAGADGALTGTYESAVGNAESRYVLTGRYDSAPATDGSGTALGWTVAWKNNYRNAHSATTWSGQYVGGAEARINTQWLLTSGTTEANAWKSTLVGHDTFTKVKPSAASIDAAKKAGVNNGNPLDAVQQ
Chain of NADPH oxidase 2 (Homo sapiens) (P04839 whole entry, looked up): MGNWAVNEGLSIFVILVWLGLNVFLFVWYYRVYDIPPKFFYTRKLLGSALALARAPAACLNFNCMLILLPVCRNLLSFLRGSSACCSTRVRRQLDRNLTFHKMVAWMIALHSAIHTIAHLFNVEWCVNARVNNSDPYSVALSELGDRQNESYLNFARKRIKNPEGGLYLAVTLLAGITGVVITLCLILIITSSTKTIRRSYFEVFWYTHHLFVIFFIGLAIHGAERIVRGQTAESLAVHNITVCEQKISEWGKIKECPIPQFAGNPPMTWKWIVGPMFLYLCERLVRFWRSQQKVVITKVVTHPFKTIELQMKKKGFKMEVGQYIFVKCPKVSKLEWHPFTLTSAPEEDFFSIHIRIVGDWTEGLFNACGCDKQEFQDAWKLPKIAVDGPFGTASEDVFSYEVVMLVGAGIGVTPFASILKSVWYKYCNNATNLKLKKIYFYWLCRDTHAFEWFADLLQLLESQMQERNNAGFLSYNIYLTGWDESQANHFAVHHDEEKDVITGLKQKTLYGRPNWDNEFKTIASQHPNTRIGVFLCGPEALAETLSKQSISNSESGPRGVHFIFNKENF

For `CC1N(P(=O)(c2ccccc2)c2ccccc2)CC(O)(c2ccccc2)CC12CC2` (stereo not given), the composite z-score in experiment [1] was -0.025 and -0.0606; in experiment [6], -0.586 and 0.107; in experiment [7], -0.0589 and 0.475; in [8], -1.12 and -0.311; in experiment [9], 0.699 and 0.319; in experiment [10], -0.649 and -1.4. The composite z-score in [12] is -0.103 and 0.607. Moreover, the z-score is -0.601 (inactive) and -2.65 (inactive) in experiment [2]; 0.693 (inactive) and 0.00162 (inactive) in experiment [3]; 0.0075 (inactive) and -0.179 (inactive) in experiment [4]; 0.84 (inactive) and 0.498 (inactive) in experiment [5]; -1.36 (inactive) and -1.82 (inactive) in [11]; 0.232 (inactive) and 0.667 (inactive) in [13]. Moreover, the z-score in [14] was -0.0745 (inactive); in experiment [15] it was 0.716 (inactive) and 0.248 (inactive); in experiment [16] it was 0.593 (inactive) and 0.642 (inactive); in [17], -0.259 and -0.209; in [18], -0.427 (inactive) and -1.04 (inactive); in [19] it was -1.52 (inactive) and -0.626 (inactive). Also, the z-score in experiment [20] was -3.13 and -2.02.

Consider `COC(=O)[C@H]1[C@@H](O)[C@@]2(O)c3c(OC)cc(OC)cc3O[C@@]2(c2ccc(OC)cc2)[C@@H]1c1ccccc1`, for which the composite z-score came out at 0.226 in experiment [1]; 0.442 in experiment [6]; 0.0054 in experiment [7]; 0.0165 in [8]; 0.295 in [9]; 0.683 in experiment [10]. For the same compound, in experiment [12], the composite z-score is -0.19. In addition, the z-score in [2] is -4.75 (inactive); in experiment [3] it was -0.638 (inactive); in experiment [4], 1.82 (inactive); in [5], 1.43 (inactive); in experiment [11] it was 0.662 (inactive); in experiment [13], 0.253 (inactive). Also, the z-score in experiment [14] is 0.0987 (inactive); in [15] it was -0.15 (inactive); in [16] it was -0.219 (inactive); in [17], -1.37; in experiment [18], 0.0111 (inactive); in experiment [19], -0.0152 (inactive). Moreover, the z-score in experiment [20] was 0.219.

For `CCCc1cc2c(n1CCO)C(C)C1CN(C(=O)c3ccccc3)C(C)(C(=O)OC)C21` (stereo not given), the composite z-score is 0.559 in experiment [1]; 1.04 in experiment [6]; 0.414 in [7]; 0.726 in experiment [8]; 1.02 in experiment [9]; -0.898 in experiment [10]. Also, the composite z-score in experiment [12] is 0.549. Also, the z-score in experiment [2] is -0.938 (inactive); in experiment [3] it was 0.251 (inactive); in experiment [4] it was 1.74 (inactive); in [5], 0.444 (inactive); in experiment [11], -1.14 (inactive); in [13], 2.33 (inactive). For the same compound, the z-score is 0.196 (inactive) in experiment [14]; 0.101 (inactive) in experiment [15]; 0.618 (inactive) in experiment [16]; -0.199 in [17]; 0.0961 (inactive) in [18]; -2.55 (inactive) in experiment [19]. Also, in experiment [20], the z-score is -2.35.

Turning to `OCc1ccc(C2=CC(C3CC3)N(Cc3sc4ccccc4c3Cl)CC2)cc1` (stereo not given), the composite z-score in experiment [1] worked out at 0.074; in experiment [6] it was 0.337; in experiment [7], 0.0028; in experiment [8], 0.771; in [9], 0.679; in experiment [10] it was 1.65. The compound also returned a composite z-score in [12] of 0.0253. Moreover, the z-score in [2] was -3.22 (inactive); in experiment [3], -0.259 (inactive); in [4] it was 7.14 (inactive); in experiment [5], -2.05 (inactive); in experiment [11], -2 (inactive); in experiment [13], 13.6 (active). The z-score in experiment [14] was 2.7 (inactive); in experiment [15] it was 0.258 (inactive); in [16], 1.51 (inactive); in experiment [17] it was -0.627; in experiment [18], 0.703 (inactive); in experiment [19], -1.07 (inactive). The z-score in experiment [20] was -1.55.
